AmpC detergent: blocks E. coli AmpC beta-lactamase in detergent assay | 370,000 tested, 0.041% active | AmpC hydrolysis of nitrocefin, absorbance 480 nm, 0.01% Triton | Potency, µM (top dose mostly 114 µM), without a hit: top-dose activity change, negative = inhibition, usual class: inhibitors;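 further: 0% = no-compound wells and -100% = no-enzyme wells; nearly all actives have a fitted effect of over 25% in size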
Target sequence (P00811 whole entry, looked up): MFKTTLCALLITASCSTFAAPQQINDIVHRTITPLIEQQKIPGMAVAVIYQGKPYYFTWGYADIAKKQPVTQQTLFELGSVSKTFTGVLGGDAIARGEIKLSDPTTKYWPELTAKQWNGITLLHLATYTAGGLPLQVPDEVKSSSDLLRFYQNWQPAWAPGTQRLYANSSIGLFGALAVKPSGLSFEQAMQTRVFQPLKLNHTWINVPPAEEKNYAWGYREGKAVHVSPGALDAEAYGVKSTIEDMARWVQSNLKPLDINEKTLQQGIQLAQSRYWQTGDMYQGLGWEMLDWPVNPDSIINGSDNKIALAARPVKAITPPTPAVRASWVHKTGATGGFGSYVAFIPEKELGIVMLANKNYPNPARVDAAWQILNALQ
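20 mM phosphate pH 7.0 + 0.01% (detergent screen) or 0.0001% Triton X-100; 5.3 nM AmpC reagent; cpd preinc 15 min RT; nitrocefin (800 uM stock) to start; A480 q20 s × 4 min; Activity was normalised to no-enzyme and no-compound control wells.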
Pf growth 48h: inhibits P. falciparum growth in the first generation, 48 h; P. falciparum luciferase growth in erythrocytes, 48 h; Potency, µM (top dose mostly 28.7 µM), for inactives: top-dose activity change, negative = inhibition, hits mostly inhibitors; 310,000 tested, 5.9% active; AID 504832; further: on the % scale 0 is the no-effect control and ±100 the full control effect
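Here the parasites carry a stable luciferase gene and grow inside erythrocytes in Albumax-based RPMI medium with compound for one erythrocytic cycle. Activity is scored as loss of luminescent signal.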
Sm TGR inh: inhibitors of Schistosoma mansoni thioredoxin glutathione reductase. Q962Y6. purified TGR, DTNB reduction, TNB absorbance 405 nm. Potency, µM (series often up to 114 µM), without a hit: top-dose activity change, negative = inhibition, hits mostly inhibitors. 360,000 tested, 3% active. AID 485364; further: on the % scale 0 is the no-effect control and ±100 the full control effect; nearly all actives have a fitted effect of over 60% in size
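Kinetic colorimetric format: TGR-catalysed, NADPH-driven DTNB reduction monitored via TNB absorbance. Enzyme dispensed at 20 nM; compound exposure 15 min at room temperature before reaction start.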
Pf growth 96h: inhibits malaria parasite growth, 96 h; P. falciparum luciferase reporter growth, 96 h; AID 504834; 320,000 tested, 6.9% active; Potency, µM (series often up to 28.7 µM), for inactives: top-dose activity change, negative = inhibition, usual class: inhibitors; further: on the % scale 0 is the no-effect control and ±100 the full control effect
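Delayed-death screen, second-generation endpoint: infected erythrocytes, 2% hematocrit, 0.05% parasitemia final; 96 hours at 37 C, 5% CO2; luciferase detection reagent; luminescence decrease equals reduced growth.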
AmpC no deterg: AmpC beta-lactamase inhibition without detergent | AmpC nitrocefin hydrolysis, absorbance 480 nm, 0.0001% Triton | 330,000 tested, 0.52% active | Potency, µM (highest dose often 57.1 µM), without a hit: at the highest dose activity change, negative = inhibition, most hits filed as inhibitors | AID 485341 | P00811;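 further: plate controls were no compound for no effect and no enzyme for full effect; nearly all actives have a fitted effect of over 20% in size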
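20 mM phosphate pH 7.0 + 0.01% (detergent screen) or 0.0001% Triton X-100; 5.3 nM AmpC reagent; cpd preinc 15 min RT; nitrocefin (800 uM stock) to start; A480 q20 s × 4 min; Activity was normalised to no-enzyme and no-compound control wells.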
SARS PLP yeast: inhibitors of SARS-CoV papain-like protease in yeast | Potency, µM (highest dose often 32.9 µM), for the others: at the top dose activity, positive = growth rescue, usual class: activators | 330,000 tested, 0.19% active | S. cerevisiae expressing SARS-CoV PLpro, growth rescue | AID 485353; calls by dose curve; further: 0% is about no effect; nearly all actives have a fitted effect of over 55% in size
Starred values were filed as active, the others as inactive; u = inconclusive; x = no result shown; [ ] = dose if it differs, or a comment. The list is not random: actives were taken first. Their share in the collection is about 12%. Unless noted, the call rests on the fitted dose curve; in most records, active means well fitted curve in the direction sought with a large enough effect; inconclusive means small, poorly fitted or top-dose-only effect, or another doubt; inactive means no such curve, though single readings can be large; an effect the other way counts as inactive or inconclusive. Potency means the concentration at half of the fitted maximal effect.

SMILES	AmpC detergent	Pf growth 48h	Sm TGR inh	Pf growth 96h	AmpC no deterg	SARS PLP yeast
CC1(c2cc([N+](=O)[O-])cc([N+](=O)[O-])c2)CC(C)(C)N(C(=O)c2ccccc2)c2ccccc21 (configuration not stated)	-18%	2.3µM*	2%	4%	-48%	-29%
COc1cc(NC(=O)NCCn2nnc3cc(S(=O)(=O)N(C)C)ccc32)cc(OC)c1	-3%	x	-5%	x	x	x
O=c1[nH]c2cc3c(cc2cc1CN(Cc1nnnn1C1CCCC1)C1CCCC1)OCCO3	-2%	x	50µM*	9.3µM*	-18%	2%
COc1ccc(C(=O)Nc2ccc(-c3cn4ccsc4n3)cc2)cc1S(=O)(=O)N1CCOCC1	u	u	-19%	0.33µM*	58%	-6%
COc1ccccc1/C=C/C=N/NC(=O)c1ccncc1	-7%	0%	-1%	39%	-18%	9%
Cc1ccc2c(CC(=O)Nc3c(C(=O)Nc4cccc(Cl)c4)oc4ccccc34)coc2c1C	-1%	x	3%	x	x	x
Cc1cccc(NC(=O)c2ccc(-c3ccccc3[N+](=O)[O-])o2)c1	2%	0%	3.5µM*	34%	-31%	-3%
S=c1nc2ccccc2c2nc(-c3ccccc3)[nH]n12	-12%	4.7µM*	2%	46%	-18%	15%
CN(C)c1nc(N)nc(CSc2nc3cc(Cl)ccc3o2)n1	u	57%	-1%	x	0%	-4%
CCN1CCOC(=O)C1CC(=O)Nc1cc(C)ccc1OC (configuration not stated)	-1%	x	18µM*	x	x	x
Cc1cc(C)c(S(=O)(=O)Nc2cc(C)on2)c(C)c1	-12%	0%	5%	0%	-13%	0%
Cn1cnnc1Sc1ccc(C(=O)NCCC(c2ccccc2)c2ccccc2)cc1[N+](=O)[O-]	-7%	8.3µM*	0%	u	156%	5%
CN(C)Cc1ccccc1Sc1cccc2ccccc12	8%	-30%	0%	u	33%	-33%
O=C(CSc1nc2ccc(Nc3nc(N4CCCC4)nc(N4CCCC4)n3)cc2s1)NCc1ccco1	-8%	12µM*	-16%	u	-22%	1%
COCCCn1c(=O)/c(=C\c2ccccc2OC(F)F)s/c1=C(/C#N)C(=O)NC(C)C	u	-6%	7%	14%	-8%	7%
Cc1cccc(C)c1NC(=O)c1cc(-c2ccccn2)nc2ccccc12	-3%	-26%	8%	u	18%	3%
CCN1C(=O)c2ccccc2S(=O)(=O)c2ccc(C(=O)NCCOC)cc21	-9%	-25%	-5%	1%	-2%	3%
O=C1CCN(Cc2ccc([N+](=O)[O-])cc2)CCN1[C@H](CO)c1ccccc1	u	u	-17%	u	75%	4%
Cn1c(CNC(=O)c2ccccc2)nnc1SCC(=O)Nc1nccs1	2%	5%	x	1%	-7%	0%
O=C1c2ccccc2CC1Sc1nnc(-c2ccncc2)o1 (configuration not stated)	5%	6%	16µM*	4%	-17%	-12%
Cc1ccc(C2C3CN(C(C)C)CC=C3C(C#N)=C(N)C2(C#N)C#N)cc1 (configuration not stated)	-2%	8.3µM*	u	0%	-9%	1%
CCOc1ccc(N2C(=O)CC(NC3CCN(C(=O)c4cccc(Cl)c4)CC3)C2=O)cc1 (configuration not stated)	2%	11%	8%	u	152%	-24%
CC(C)OC(=O)c1c(NC(=O)C2CC=CCC2C(=O)O)sc2c1CCCCC2 (configuration not stated)	0%	-3%	-23%	9.3µM*	-34%	2%
COc1ccc(C(=O)NCCc2ccccc2)cc1[N+](=O)[O-]	3%	45%	4%	18%	-4%	3%
COCCC(=O)N1CCC(Oc2ccc(C(=O)NCCCC3CCCC3)cc2)CC1	0%	-17%	0%	12µM*	197%	1%
Cc1ccc(NC(=O)CNC(=O)Cn2c(C)cc3ccccc3c2=O)cc1F	11%	x	4%	x	x	x

Assay outcomes as filed in PubChem.
